Laboratory results taken from PubChem BioAssay (NCI).
Compounds without any hit were thinned out: in the full panel of roughly 83,000, 20% have a hit.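 In brief: 96-well plates, 48 h treatment, single concentration, percent growth endpoint.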 Unmarked numbers belong to inactive results. Active and inactive are the calls of the source. The calls were made as follows: active = growth percent below 10; inactive = the rest.

Test system: HT29 colon
Assay: NCI-60 one-dose screen, 48 h (100 = growth as untreated, 0 = no growth, -100 = all killed)
Conditions: 10 µM unless noted

Structure (SMILES)	growth
C=CC(=O)N1CCC(Oc2cc3c(Nc4ccc(Cl)c(Cl)c4F)ncnc3cc2OC)CC1	-16.4% (active)
FC(F)(F)c1ccc(CNc2ccc(Cc3c[nH]c4ncc(Cl)cc34)cn2)cn1	2.92% (active)
O=S1(=O)OC(c2cc(Cl)c(O)c(Br)c2)(c2cc(Cl)c(O)c(Br)c2)c2ccccc21	102%
CC(C)(C)OC(=O)N1CCC(O)[C@@H](O[Si](c2ccccc2)(c2ccccc2)C(C)(C)C)[C@H]1/C=C/c1ccccc1 (stereo partly specified)	37.9%
Cc1cn(-c2cc(NC(=O)c3ccc(C)c(Nc4nccc(-c5cccnc5)n4)c3)cc(C(F)(F)F)c2)cn1	17.4%
Cc1cnc(Nc2ccc(OCCN3CCCC3)cc2)nc1Nc1cccc(S(=O)(=O)NC(C)(C)C)c1	-41.8% (active)
Cc1cccc(C)c1N1C(c2ccccc2)=NNC12C=CC(=O)c1c(O)cccc12 (stereo unspecified)	89.4%
C=CC(=O)Nc1cccc(Nc2nc(Nc3ccc(N4CCN(C(C)=O)CC4)cc3OC)ncc2C(F)(F)F)c1	-7.05% (active)
COc1ccc(/C(C)=C(\c2ccc(Cl)cc2)c2ccc(OCCN3CCCCCC3)cc2)cc1	8.63% (active)
Cc1cc(C(=O)Nc2cc(Oc3ccc4nc(NC(=O)C5CC5)cn4n3)ccc2C)n(C)n1	4.61% (active)
CO[C@H](C(=O)N[C@@H](CCCCNC(=O)OCc1ccccc1)C(=O)OC(C)(C)C)[C@@H]1Cc2cc3cc(OC4CC(OC5CC(O)C(O)C(C)O5)C(O)C(C)O4)c(C)c(O)c3c(O)c2C(=O)[C@H]1OC1CC(OC2CC(OC3CC(C)(O)C(O)C(C)O3)C(O)C(C)O2)C(O)C(C)O1 (stereo partly specified)	2.05% (active)
